Results published in PubChem BioAssay (EPA / NIEHS).
Activity calls are given as the source filed them. The calls were made as follows: active = hit-call score of the fitted dose curve at least 0.9, where 1 is the maximum; inactive = score below 0.9.

What was measured:
[1] = read-out: Tissue Factor, F3 (gene 2152); assay: BSK_CASM3C_TissueFactor: BioMAP Diversity Plus: CASM3C Assay for Tissue Factor Biomarker Activity (AID 2283052); details: primary human coronary artery smooth muscle cells; actives raise or lower the signal;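 also: cell surface tissue factor protein level read by ELISA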
[2] = read-out: Urokinase-type plasminogen activator receptor (uPAR), PLAUR (gene 5329); assay: BSK_CASM3C_uPAR: BioMAP Diversity Plus: CASM3C Assay for Urokinase-type plasminogen activator receptor (uPAR) Biomarker Activity (AID 2283054); details: primary human coronary artery smooth muscle cells; actives raise or lower the signal;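 also: cell-surface uPAR protein level quantified by ELISA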
[3] = read-out: Vascular cell adhesion molecule 1 (VCAM1), VCAM1 (gene 7412); assay: BSK_CASM3C_VCAM1: BioMAP Diversity Plus: CASM3C Assay for Vascular cell adhesion molecule 1 (VCAM1) Biomarker Activity (AID 2283055); details: primary human coronary artery smooth muscle cells; actives raise or lower the signal;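 also: VCAM-1 protein level quantified by ELISA on the cells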
[4] = read-out: Collagen III, COL3A1 (gene 1281); assay: BSK_hDFCGF_CollagenIII: BioMAP Diversity Plus: hDFCGF Assay for Collagen III Biomarker Activity (AID 2283056); details: primary human foreskin fibroblasts; actives raise or lower the signal
Procedure, shortened: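 Cells: human foreskin fibroblasts, primary. Dosing followed by 24 h incubation, then ELISA for collagen III. Both increases and decreases scored relative to DMSO.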

[5] = read-out: Epidermal growth factor receptor (EGFR), EGFR (gene 1956); assay: BSK_hDFCGF_EGFR: BioMAP Diversity Plus: hDFCGF Assay for Epidermal growth factor receptor (EGFR) Biomarker Activity (AID 2283057); details: primary human foreskin fibroblasts; actives raise or lower the signal
Procedure, shortened: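 Measured by ELISA: EGFR levels on primary human foreskin fibroblasts 24 h after chemical treatment, analysed relative to DMSO with bidirectional fitting.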

[6] = read-out: Interleukin-8 (IL8), CXCL8 (gene 3576); assay: BSK_hDFCGF_IL8: BioMAP Diversity Plus: hDFCGF Assay for Interleukin-8 (IL8) Biomarker Activity (AID 2283058); details: primary human foreskin fibroblasts; actives raise or lower the signal
Procedure, shortened: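 IL-8 levels from compound-treated primary human fibroblasts were read by ELISA at 24 h, with DMSO serving as baseline for bidirectional fitting.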

[7] = BSK_hDFCGF_Proliferation: Cell Proliferation Assessment in the BioMAP Diversity Plus: hDFCGF Assay (AID 2283059); details: primary human foreskin fibroblasts;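 also: curves fitted for both rise and fall of signal versus DMSO baseline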
Procedure, shortened: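 Sub-confluent human foreskin fibroblast cultures receive test chemical […]. Relative cell number is quantified by sulforhodamine B staining (0.1%, after 10% TCA fixation) at 560 nm, with bidirectional fitting referenced to DMSO.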

[8] = read-out: Macrophage colony-stimulating factor (MCSF), CSF1 (gene 1435); assay: BSK_hDFCGF_MCSF: BioMAP Diversity Plus: hDFCGF Assay for Macrophage colony-stimulating factor (MCSF) Biomarker Activity (AID 2283060); details: primary human foreskin fibroblasts; actives raise or lower the signal
Procedure, shortened: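 M-CSF levels, determined by ELISA, are taken at 24 h after dosing human skin fibroblasts. Responses in either direction are fitted with DMSO serving as the baseline.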

[9] = BSK_hDFCGF_SRB: Viability Assessment in the BioMAP Diversity Plus: hDFCGF Assay (AID 2283061); details: primary human foreskin fibroblasts;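 also: cells exposed to compound for 24 h before the read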
Procedure, shortened: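 Cells were dosed with test chemical, cultured 24 h, fixed with 10% TCA, then stained with 0.1% SRB and read at 560 nm. The fibroblasts were human foreskin primary cells, and DMSO served as baseline.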

[10] = read-out: TIMP metallopeptidase inhibitor 1 (TIMP1), TIMP1 (gene 7076); assay: BSK_hDFCGF_TIMP1: BioMAP Diversity Plus: hDFCGF Assay for TIMP metallopeptidase inhibitor 1 (TIMP1) Biomarker Activity (AID 2283062); details: primary human foreskin fibroblasts; actives raise or lower the signal
Procedure, shortened: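 Fibroblasts from human foreskin are treated with test chemical and harvested at 24 h. TIMP-1 is quantified by ELISA, and gain or loss of signal is scored against DMSO.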

[11] = read-out: Monokine induced gamma interferon (MIG), CXCL9 (gene 4283); assay: BSK_hDFCGF_MIG: BioMAP Diversity Plus: hDFCGF Assay for Monokine induced gamma interferon (MIG) Biomarker Activity (AID 2283063); details: primary human foreskin fibroblasts; actives raise or lower the signal
Procedure, shortened: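 MIG signal, determined by ELISA, reflects 24 h chemical exposure of human skin primary fibroblasts. DMSO serves as negative control and baseline.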

[12] = read-out: Matrix Metallopeptidase 1 (MMP1), MMP1 (gene 4312); assay: BSK_hDFCGF_MMP1: BioMAP Diversity Plus: hDFCGF Assay for Matrix Metallopeptidase 1 (MMP1) Biomarker Activity (AID 2283064); details: primary human foreskin fibroblasts; actives raise or lower the signal
Procedure, shortened: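 Primary human foreskin fibroblasts in the hDFCGF system were dosed with test chemical, and MMP1 was measured by ELISA 24 h later. Values come from bidirectional curve fitting against the DMSO baseline.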

[13] = read-out: Vascular cell adhesion molecule 1 (VCAM1), VCAM1 (gene 7412); assay: BSK_hDFCGF_VCAM1: BioMAP Diversity Plus: hDFCGF Assay for Vascular cell adhesion molecule 1 (VCAM1) Biomarker Activity (AID 2283065); details: primary human foreskin fibroblasts; actives raise or lower the signal;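 as to AC50: VCAM-1 protein level quantified by ELISA after 24 h chemical exposure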
Procedure, shortened: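 Cells are dosed, cultured for 24 h, then VCAM-1 is quantified by ELISA; signal increases and decreases are both fitted relative to DMSO.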

[14] = read-out: Plasminogen activator inhibitor-1 (PAI1), SERPINE1 (gene 5054); assay: BSK_hDFCGF_PAI1: BioMAP Diversity Plus: hDFCGF Assay for Plasminogen activator inhibitor-1 (PAI1) Biomarker Activity (AID 2283066); details: primary human foreskin fibroblasts; actives raise or lower the signal
Procedure, shortened: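 PAI-1 levels, determined by ELISA, served as the endpoint in human foreskin fibroblast cultures exposed to compound for 24 h, with DMSO as baseline.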

[15] = read-out: Intercellular Adhesion Molecule 1 (ICAM1), ICAM1 (gene 3383); assay: BSK_KF3CT_ICAM1: BioMAP Diversity Plus: KF3CT Assay for Intercellular Adhesion Molecule 1 (ICAM1) Biomarker Activity (AID 2283067); details: primary human keratinocytes with fibroblasts; actives raise or lower the signal
Procedure, shortened: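 Dose the keratinocyte/fibroblast co-culture, wait 24 h, measure ICAM-1 by ELISA, then fit increases or decreases against DMSO. Cytotoxicity is checked in parallel cultures by SRB total-protein staining.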

[16] = read-out: Interferon-gamma inducible Protein 10 (IP10), CXCL10 (gene 3627); assay: BSK_KF3CT_IP10: BioMAP Diversity Plus: KF3CT Assay for Interferon-gamma inducible Protein 10 (IP10) Biomarker Activity (AID 2283068); details: primary human keratinocytes with fibroblasts; actives raise or lower the signal
Procedure, shortened: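 ELISA read-out of IP-10 after 24 h chemical dosing of human skin primary co-culture (keratinocytes, foreskin fibroblasts). Gain or loss of signal relative to DMSO, bidirectional curve fit.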

[17] = BSK_KF3CT_SRB: Viability Assessment in the BioMAP Diversity Plus: KF3CT Assay (AID 2283069); details: primary human keratinocytes with fibroblasts;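 also: total protein by sulforhodamine B staining as a cytotoxicity measure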
Procedure, shortened: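 Human primary keratinocyte plus foreskin fibroblast co-culture exposed to chemicals for 24 h. Total protein measured by 0.1% sulforhodamine B staining after 10% TCA fixation, read at 560 nm; bidirectional fitting versus DMSO baseline.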

[18] = read-out: Interleukin-1 alpha (IL1a), IL1A (gene 3552); assay: BSK_KF3CT_IL1a: BioMAP Diversity Plus: KF3CT Assay for Interleukin-1 alpha (IL1a) Biomarker Activity (AID 2283070); details: primary human keratinocytes with fibroblasts; actives raise or lower the signal
Procedure, shortened: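 Human keratinocyte plus foreskin fibroblast primary co-culture, sampled 24 h after chemical dosing. IL-1a measured by ELISA; responses fitted bidirectionally against DMSO baseline (negative control), so gain or loss of signal both count.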

[19] = read-out: TIMP metallopeptidase inhibitor 2 (TIMP2), TIMP2 (gene 7077); assay: BSK_KF3CT_TIMP2: BioMAP Diversity Plus: KF3CT Assay for TIMP metallopeptidase inhibitor 2 (TIMP2) Biomarker Activity (AID 2283071); details: primary human keratinocytes with fibroblasts; actives raise or lower the signal
Procedure, shortened: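 Keratinocyte–fibroblast co-culture, 24 h exposure; TIMP-2 ELISA, DMSO-normalised bidirectional fit. Parallel SRB (0.1%, TCA-fixed, 560 nm) total-protein staining gauges cytotoxicity.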

Measured: AC50

CCCCCCCCCCCCCCCC(=O)OC/C=C(C)/C=C/C=C(C)/C=C/C1=C(C)CCCC1(C)C
active: [3] 0.0326 µM | [4] 3.97 µM | [7] 27.7 µM | [8] 24.7 µM | [10] 0.846 µM | [14] 3.97 µM
inactive: all other assays above

c1ccc2cc(Nc3ccc(Nc4ccc5ccccc5c4)cc3)ccc2c1
inactive: all assays above

C=CC(C)(O)CCC=C(C)C (centres undefined)
inactive: all assays above

c1ccc(Oc2ccccc2)cc1
active: [16] 34.6 µM | [18] 20 µM | [19] 30.8 µM
inactive: all other assays above

CCC(C)c1cc([N+](=O)[O-])cc([N+](=O)[O-])c1OC(=O)OC(C)C (centres undefined)
inactive: [5]
active: [1] 12.1 µM | [2] 24.3 µM | [3] 32.1 µM | [4] 6.86 µM | [6] 13.4 µM | [7] 4.37 µM | [8] 6.2 µM | [9] 9.55 µM | [10] 11.2 µM | [11] 9.32 µM | [12] 11 µM | [13] 7.79 µM | [14] 4.79 µM | [15] 9.58 µM | [16] 5.26 µM | [17] 25.3 µM | [18] 20 µM | [19] 20 µM

O=C1OC2(c3ccccc31)c1ccc(O)c(Br)c1Oc1c2ccc(O)c1Br
active: [7] 20 µM | [8] 20 µM | [13] 7.49 µM | [18] 20 µM | [19] 20 µM
inactive: all other assays above
